Compounds without any hit were thinned out: in the full panel of roughly 83,000, 20% have a hit.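 Negative percent growth values reflect cell death: -40 means 40% of the cells present at the start died, and -100 means all died.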 Unmarked numbers belong to inactive results. Calls of active or inactive are those of the source. Rule for the calls: active = growth percent below 10; inactive = the rest.

The first assay deals with HCC-2998 colon. In words: NCI-60 one-dose screen, 48 h (100 = growth as untreated, 0 = no growth, -100 = all killed). The following applies: 10 µM.
With `COc1ccc(C2c3sc4ccc(C)cc4c3Oc3nc(N)nc(N)c32)cc1` (centres undefined), the growth is 94%. Still for that read-out and setting: with `Cc1cc(N=C2NC(=O)S/C2=C\c2ccc(F)cc2)n[nH]1` the figure was 22.4%; with `Cn1cc(-c2nnc(N)nc2-c2c[nH]c3ccccc23)c2cc(Br)cnc21`, -27% (active); with `O=C(CC(=O)Nc1ccc(Oc2ncnc3scc(Nc4n[nH]c(=S)s4)c23)cc1)Nc1ccc(Cl)cc1`, 99.8%.

`O=C1NC2C=CC=CC2/C1=C1/SC(=S)N(C2CC(=O)N(c3ccc(Br)cc3)C2=O)C1=O` (centres undefined): the growth was 99.3%. With `CC1(C)CC(=O)C2=C(C1)N(Cc1ccc(C(=O)O)cc1)C1=C(C(=O)CC(C)(C)C1)C2c1ccc(Cl)cc1`, the growth is 101%.

`Cc1ccc2c(c1)C(=O)/C(=C/c1ccc([N+](=O)[O-])cc1)S2`: the growth was 103%. Regarding `O=C(Nc1ccc(OCc2ccc(Cl)cc2)cc1)Nc1ccc(Cl)c(C(F)(F)F)c1`, the growth is 3.51% (active). `Cn1cc(-c2nc(N)nnc2-c2c[nH]c3ccccc23)c2cc(Br)cnc21`: the growth is -35% (active). On the same count and under the same terms, with `O=C(CSc1nc2ccccc2c(=O)n1-c1ccc(Cl)cc1)Nc1ccc(-c2nc3ccccc3[nH]2)cc1` the figure was 4.31% (active); with `Cc1ccc2c(c1)C(=O)/C(=C/c1c[nH]c3ccccc13)S2`, 65.8%. `COc1cccc(O)c1/C=C1\SCc2cc3c(OC)cccc3[o+]c21`: the growth was 114%.

As for `COc1cc(C2CC(c3ccc(Oc4ccc(Cl)cc4)cc3)=NN2c2nc(-c3ccc(Cl)cc3)c(C#N)c(N3CCOCC3)n2)cc(OC)c1OC` (centres undefined), the growth is 100%.

With `O=C(Nc1ccc(OCC(=O)c2ccc(Cl)cc2)cc1)Nc1ccc(Cl)c(C(F)(F)F)c1`, the growth was 33.4%. On the same count and under the same terms, in the case of `Cc1ccc2sc3c(c2c1)Oc1nc[nH]c(=O)c1C3c1cccc(F)c1` (centres undefined) it was 118%.

In the case of `Cc1cc(N=C2NC(=O)/C(=C/c3cc(C(C)(C)C)c(O)c(C(C)(C)C)c3)S2)n[nH]1`, the growth is 22.5%.

In the case of `COc1ccc(C2c3sc4ccc(C)cc4c3Oc3nc[nH]c(=O)c32)cc1` (centres undefined), the growth is 94%. Turning to `COc1cccc(C(=O)CSc2nc(-c3ccc(OCc4ccccc4)c(OC)c3)c(C#N)c(=O)[nH]2)c1`, the growth was 111%. Still for that read-out and setting: in the case of `Cc1ccc(COc2ccc(NC(=O)Nc3ccc(Cl)c(C(F)(F)F)c3)cc2)cc1` it was 83.7%; in that of `CC(C)(C)c1cc(/C=C2\S/C(=N/c3ncn[nH]3)NC2=O)cc(C(C)(C)C)c1O`, 14.5%; in that of `Cn1cc(/C=C(/SS/C(=C/c2cn(C)c3cccc(C(=O)O)c23)C(=O)O)C(=O)O)c2c(C(=O)O)cccc21`, 99.8%.

Consider `COc1ccc(C(=O)COc2ccc(NC(=O)Nc3ccccc3)cc2)cc1`, for which the growth was 105%. As for `CCn1c(SCC(=O)Nc2ccc(-c3nc4ccccc4[nH]3)cc2)nc2ccccc2c1=O`, the growth was -31.6% (active). Consider `O=C(Nc1ccc(OCc2ccc(F)cc2)cc1)Nc1ccc(Cl)c(C(F)(F)F)c1`, for which the growth was 1.98% (active).

As for `O=C(CC(=O)Nc1ccc(Oc2ncnc3scc(Nc4n[nH]c(=S)s4)c23)cc1)Nc1ccc(Br)cc1`, the growth is 112%. Consider `COc1ccc(C(=O)COc2ccc(NC(=O)Nc3ccc(Cl)c(C(F)(F)F)c3)cc2)cc1`, for which the growth is 1.03% (active). Turning to `O=C(Nc1ccc(Oc2ncnc3scc(Nc4n[nH]c(=S)s4)c23)cc1)C1(C(=O)Nc2cccc(C(F)(F)F)c2)CC1`, the growth is 107%. On the same count and under the same terms, in the case of `O=C1NC(=S)S/C1=C\c1cn(-c2ccccc2)nc1-c1ccc([N+](=O)[O-])cc1` it was 22.4%. The same measure, in the same setting: in the case of `O=C(CSc1nc2ccccc2c(=O)n1-c1ccc(Cl)cc1)Nc1ccc(-c2nc3ccc([N+](=O)[O-])cc3[nH]2)cc1` it was 12.1%.

In a further assay the test system is KM12 colon. Described as above. The following applies: 10 µM.
`COc1ccc(C2c3sc4ccc(C)cc4c3Oc3nc(N)nc(N)c32)cc1` (centres undefined): the growth is 70.9%. On to `Cc1cc(N=C2NC(=O)S/C2=C\c2ccc(F)cc2)n[nH]1`, for which the growth was 28.2%. On the same count and under the same terms, in the case of `Cn1cc(-c2nnc(N)nc2-c2c[nH]c3ccccc23)c2cc(Br)cnc21` it was 51.1%. On the same count and under the same terms, in the case of `O=C1NC2C=CC=CC2/C1=C1/SC(=S)N(C2CC(=O)N(c3ccc(Br)cc3)C2=O)C1=O` (centres undefined) it was 81.4%; in that of `CC1(C)CC(=O)C2=C(C1)N(Cc1ccc(C(=O)O)cc1)C1=C(C(=O)CC(C)(C)C1)C2c1ccc(Cl)cc1`, 108%. Same read-out and setting: with `Cc1ccc2c(c1)C(=O)/C(=C/c1ccc([N+](=O)[O-])cc1)S2` the figure was 105%; with `O=C(Nc1ccc(OCc2ccc(Cl)cc2)cc1)Nc1ccc(Cl)c(C(F)(F)F)c1`, 10.2%. For `Cn1cc(-c2nc(N)nnc2-c2c[nH]c3ccccc23)c2cc(Br)cnc21`, the growth is 13.1%. Still for that read-out and setting: with `O=C(CSc1nc2ccccc2c(=O)n1-c1ccc(Cl)cc1)Nc1ccc(-c2nc3ccccc3[nH]2)cc1` the figure was 17%. The same measure, in the same setting: with `Cc1ccc2c(c1)C(=O)/C(=C/c1c[nH]c3ccccc13)S2` the figure was 35.1%. On the same count and under the same terms, in the case of `COc1cccc(O)c1/C=C1\SCc2cc3c(OC)cccc3[o+]c21` it was 110%; in that of `COc1cc(C2CC(c3ccc(Oc4ccc(Cl)cc4)cc3)=NN2c2nc(-c3ccc(Cl)cc3)c(C#N)c(N3CCOCC3)n2)cc(OC)c1OC` (centres undefined), 101%. Turning to `O=C(Nc1ccc(OCC(=O)c2ccc(Cl)cc2)cc1)Nc1ccc(Cl)c(C(F)(F)F)c1`, the growth was 14.9%. `Cc1ccc2sc3c(c2c1)Oc1nc[nH]c(=O)c1C3c1cccc(F)c1` (centres undefined): the growth is 100%. The same measure, in the same setting: in the case of `Cc1cc(N=C2NC(=O)/C(=C/c3cc(C(C)(C)C)c(O)c(C(C)(C)C)c3)S2)n[nH]1` it was 17.1%; in that of `COc1ccc(C2c3sc4ccc(C)cc4c3Oc3nc[nH]c(=O)c32)cc1` (centres undefined), 61.1%. For the compound `COc1cccc(C(=O)CSc2nc(-c3ccc(OCc4ccccc4)c(OC)c3)c(C#N)c(=O)[nH]2)c1`, the growth is 104%. Take `CC(C)(C)c1cc(/C=C2\S/C(=N/c3ncn[nH]3)NC2=O)cc(C(C)(C)C)c1O`: the growth was 20.2%. Regarding `Cn1cc(/C=C(/SS/C(=C/c2cn(C)c3cccc(C(=O)O)c23)C(=O)O)C(=O)O)c2c(C(=O)O)cccc21`, the growth is 103%.

Regarding `COc1ccc(C(=O)COc2ccc(NC(=O)Nc3ccccc3)cc2)cc1`, the growth is 91.6%. As for `CCn1c(SCC(=O)Nc2ccc(-c3nc4ccccc4[nH]3)cc2)nc2ccccc2c1=O`, the growth is -14.5% (active). Regarding `O=C(Nc1ccc(OCc2ccc(F)cc2)cc1)Nc1ccc(Cl)c(C(F)(F)F)c1`, the growth is 11.1%. `COc1ccc(C(=O)COc2ccc(NC(=O)Nc3ccc(Cl)c(C(F)(F)F)c3)cc2)cc1`: the growth was 13.6%. As to `O=C1NC(=S)S/C1=C\c1cn(-c2ccccc2)nc1-c1ccc([N+](=O)[O-])cc1`, the growth was 24.4%. For `O=C(CSc1nc2ccccc2c(=O)n1-c1ccc(Cl)cc1)Nc1ccc(-c2nc3ccc([N+](=O)[O-])cc3[nH]2)cc1`, the growth was 43%.

The values above are taken from PubChem BioAssay (NCI).
